Reference: PubChem BioAssay (Tox21)
Unmarked numbers belong to inactive results. Calls come from the whole dose curve. Records with an inconclusive call do not appear.

These molecules were tested against Acetylcholinesterase (Homo sapiens) (UniProt P22303) (assay: Acetylcholinesterase (AChE) small molecule antagonists: colormetric cell-based qHTS assay (AID 1347395; note: nearly all actives have a fitted effect of over 30% in size)). Details: SH-SY5Y cells AChE activity, colorimetric (Ellman); series mostly up to 115 µM; activity, negative = inhibition: at the top concentration.
Acetylcholinesterase (Homo sapiens), sequence (P22303 whole entry, looked up): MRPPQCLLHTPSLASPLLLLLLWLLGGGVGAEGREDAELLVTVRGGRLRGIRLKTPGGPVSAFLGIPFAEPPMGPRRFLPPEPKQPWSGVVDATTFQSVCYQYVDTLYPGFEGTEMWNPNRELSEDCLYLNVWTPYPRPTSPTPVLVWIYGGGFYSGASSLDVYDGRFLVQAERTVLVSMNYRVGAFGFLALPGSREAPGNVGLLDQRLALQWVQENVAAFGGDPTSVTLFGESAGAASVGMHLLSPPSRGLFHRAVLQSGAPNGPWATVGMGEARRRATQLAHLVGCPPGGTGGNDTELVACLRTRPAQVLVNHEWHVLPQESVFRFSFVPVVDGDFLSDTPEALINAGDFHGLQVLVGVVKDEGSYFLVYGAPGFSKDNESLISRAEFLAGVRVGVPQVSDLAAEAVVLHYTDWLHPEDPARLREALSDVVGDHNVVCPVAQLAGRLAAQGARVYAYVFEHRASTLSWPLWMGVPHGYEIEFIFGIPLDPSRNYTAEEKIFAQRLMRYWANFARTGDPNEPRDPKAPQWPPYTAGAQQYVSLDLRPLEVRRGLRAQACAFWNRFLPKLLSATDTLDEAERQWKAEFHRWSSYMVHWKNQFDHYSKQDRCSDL
Procedure, shortened: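 AChE inhibition read colorimetrically via DTNB–thiocholine in SH-SY5Y cells. Compound 30 min, substrate 90 min, both 37 C.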
% is set by controls: 0 for no effect and ±100 for the full control effect.

Compound	activity, negative = inhibition
COCCCC/C(=N\OCCN)c1ccc(C(F)(F)F)cc1	1.06% [at 52.9 µM]
CC(C)(C)C(=O)/C=C/c1ccc(Cl)cc1	-0.101%
CCCCOCCOC(=O)COc1ccc(Cl)cc1Cl	5.47%
COC(=O)c1cc(C(=O)OC)cc(S(=O)(=O)O)c1	-2.54%
NC(=O)c1ccccc1C(N)=O	-6.74%
CCOC(=O)c1ccc(O)c(O)c1	2.42% [at 52.9 µM]
Nc1cccc2c(=O)[nH][nH]c(=O)c12	5.16%
COc1c2occc2c(OC)c2c(=O)cc(C)oc12	-6.27% [at 52.9 µM]
O=C(/C=C/c1ccc(O)c(O)c1)O[C@@H]1C[C@@](OC(=O)/C=C/c2ccc(O)c(O)c2)(C(=O)O)C[C@@H](O)[C@@H]1O	-1.26% [at 52.9 µM]
Cn1cnc2ncnc(N)c21	0.491% [at 52.9 µM]
CCOCCOCCOC(C)=O	-2.03%
COC(=O)NCCC[Si](OC)(OC)OC	3.5%
CC(C)CCOCc1ccccc1	-0.802%
O=C1CCCC(=O)C1	-2.84%
CC(=O)c1cccc([N+](=O)[O-])c1	-6.82%
COCc1nnc(-c2ccc[n+]([O-])c2)n1-c1c(Cl)c(Cl)cc2[nH]c(=O)c(=O)[nH]c12	0.186%
Cc1cc(S(=O)(=O)O)ccc1N=Nc1c(O)ccc2ccccc12	12.9%
CC(=O)c1ccc2c(c1)[C@H](NC(=O)c1ccc(F)cc1)[C@@H](O)C(C)(C)O2	-1.68%
O=C(Nc1ccc([N+](=O)[O-])cc1)Nc1ccc([N+](=O)[O-])cc1	-0.0881% [at 52.9 µM]
O=C1OC(=O)c2cc(Oc3ccc4c(c3)C(=O)OC4=O)ccc21	-0.0064%

Compound	activity, negative = inhibition
Cc1cnc(C)c(C)n1	-0.716%
CCCCCCNC(=O)n1cc(F)c(=O)[nH]c1=O	-2.2% [at 52.9 µM]
CC(C)OC(=O)C(C)N(C(=O)c1ccccc1)c1ccc(F)c(Cl)c1 (stereo not drawn)	-5.91%
CCCSS/C(CCO)=C(\C)N(C=O)Cc1cnc(C)nc1N	4.32% [at 52.9 µM]
C[C@@H](O)[C@H]1C(=O)N2C(C(=O)O)=C([C@H]3CCCO3)S[C@H]12	-4.21% [at 52.9 µM]
Cc1cccc2nccnc12	0.421%
CC(=O)OCCc1ccccc1	3.45%
SCCSCCS	0.421%
O=C(/C=C/c1ccc(O)c(O)c1)O[C@@H]1C[C@](O)(C(=O)O)C[C@@H](O)[C@H]1O	4.76%
CCCCCCCCC1CCC(=O)O1 (stereo not drawn)	-1.9%
O=CN1CCCCC1	2.63%
CCCCOC(=O)CCCCC(=O)OCCCC	2.82%
COc1ccc(/C=C/C(=O)c2ccc(OC)cc2OC)cc1	-1.41% [at 52.9 µM]
O=C(O)c1cc(-c2ccc(F)cc2F)ccc1O	-2.69% [at 52.9 µM]
Cc1nc2ccccc2n1Cc1ccc(Cl)cc1	-5.98% [at 52.9 µM]
Cc1cccc(Cl)c1	-2.23%
O=C(N[C@@H](c1ccccc1)[C@@H]1CCCCN1)c1cccc(C(F)(F)F)c1Cl	1.17%
Cn1c(=O)c2c(ncn2CC(O)CO)n(C)c1=O (stereo not drawn)	1.6% [at 52.9 µM]
Cc1ccc(C(N)=O)cc1N	-1.93%

These molecules were tested against Acetylcholinesterase (Homo sapiens) (UniProt P22303) (assay: Acetylcholinesterase (AChE) small molecule antagonists: enzyme-based qHTS assay (AID 1347397; note: nearly all actives have a fitted effect of over 55% in size)). Details: Potency: AChE enzyme activity inhibition; outcome: AChE enzyme activity inhibition; series mostly up to 115 µM; activity change, negative = inhibition: at the top concentration.
Procedure, shortened: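 rhAChE 50 mU/mL (dispensed) + cpd or DMSO, 30 min RT; add DTNB/acetylthiocholine cocktail, 10 min RT; colorimetric thiocholine readout. qHTS, 1536-well format.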

Compound	activity change, negative = inhibition
COCCCC/C(=N\OCCN)c1ccc(C(F)(F)F)cc1	0.578% [at 53 µM]
CC(C)(C)C(=O)/C=C/c1ccc(Cl)cc1	-1.79%
CCCCOCCOC(=O)COc1ccc(Cl)cc1Cl	-0.387%
COC(=O)c1cc(C(=O)OC)cc(S(=O)(=O)O)c1	-0.277%
NC(=O)c1ccccc1C(N)=O	-0.273%
CCOC(=O)c1ccc(O)c(O)c1	0% [at 53 µM]
Nc1cccc2c(=O)[nH][nH]c(=O)c12	-0.144%
COc1c2occc2c(OC)c2c(=O)cc(C)oc12	0.327% [at 53 µM]
O=C(/C=C/c1ccc(O)c(O)c1)O[C@@H]1C[C@@](OC(=O)/C=C/c2ccc(O)c(O)c2)(C(=O)O)C[C@@H](O)[C@@H]1O	2.29% [at 53 µM]
Cn1cnc2ncnc(N)c21	1.9% [at 53 µM]
CCOCCOCCOC(C)=O	0.411%
COC(=O)NCCC[Si](OC)(OC)OC	1.9%
CC(C)CCOCc1ccccc1	0.138%
O=C1CCCC(=O)C1	0.562%
CC(=O)c1cccc([N+](=O)[O-])c1	-2.45%
COCc1nnc(-c2ccc[n+]([O-])c2)n1-c1c(Cl)c(Cl)cc2[nH]c(=O)c(=O)[nH]c12	1.97%
Cc1cc(S(=O)(=O)O)ccc1N=Nc1c(O)ccc2ccccc12	9.48%
CC(=O)c1ccc2c(c1)[C@H](NC(=O)c1ccc(F)cc1)[C@@H](O)C(C)(C)O2	0.361%
O=C(Nc1ccc([N+](=O)[O-])cc1)Nc1ccc([N+](=O)[O-])cc1	0.693% [at 53 µM]
O=C1OC(=O)c2cc(Oc3ccc4c(c3)C(=O)OC4=O)ccc21	0.257%

Compound	activity change, negative = inhibition
Cc1cnc(C)c(C)n1	0.87%
CCCCCCNC(=O)n1cc(F)c(=O)[nH]c1=O	-0.409% [at 53 µM]
CC(C)OC(=O)C(C)N(C(=O)c1ccccc1)c1ccc(F)c(Cl)c1 (stereo not drawn)	-1.67%
CCCSS/C(CCO)=C(\C)N(C=O)Cc1cnc(C)nc1N	-0.175% [at 53 µM]
C[C@@H](O)[C@H]1C(=O)N2C(C(=O)O)=C([C@H]3CCCO3)S[C@H]12	0.54% [at 53 µM]
Cc1cccc2nccnc12	-2.41%
CC(=O)OCCc1ccccc1	-0.663%
SCCSCCS	1.23%
O=C(/C=C/c1ccc(O)c(O)c1)O[C@@H]1C[C@](O)(C(=O)O)C[C@@H](O)[C@H]1O	3.26%
CCCCCCCCC1CCC(=O)O1 (stereo not drawn)	-0.199%
O=CN1CCCCC1	2.56%
CCCCOC(=O)CCCCC(=O)OCCCC	0.186%
COc1ccc(/C=C/C(=O)c2ccc(OC)cc2OC)cc1	-0.957% [at 53 µM]
O=C(O)c1cc(-c2ccc(F)cc2F)ccc1O	0.135% [at 53 µM]
Cc1nc2ccccc2n1Cc1ccc(Cl)cc1	0.145% [at 53 µM]
Cc1cccc(Cl)c1	-0.132%
O=C(N[C@@H](c1ccccc1)[C@@H]1CCCCN1)c1cccc(C(F)(F)F)c1Cl	1.19%
Cn1c(=O)c2c(ncn2CC(O)CO)n(C)c1=O (stereo not drawn)	0.653% [at 53 µM]
Cc1ccc(C(N)=O)cc1N	-0.491%
